High-throughput results: PubChem, Broad Institute
ERAP1 inh: ERAP1 (human) enzyme inhibition; Q9NZ08; recombinant ERAP1, Leu-AMC fluorescence, 60 min; inhibition, % at 10.7 µM; actives 0.15% (n = 340,000); AID 652197;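 active = mean replicate inhibition of at least 30%, or all replicates individually reaching that 30% level; inactive = mean below 30% and not every replicate reaching it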;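 also: 0% = neutral control wells and 100% = L-leucinethiol positive control wells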
SIRT5 inh: inhibitors of human sirtuin-5 desuccinylase | Purified SirT5, succinyl-peptide AMC, trypsin-coupled fluorescence | inhibition, % at 15 µM | actives 1.1% (n = 330,000); in the data active = inhibition above about 15%
FGF22 binding: shifts melting point of recombinant human FGF22; Q9HCT0; recombinant FGF22 thermal shift, SYPRO orange fluorescence; percent of sucrose octasulfate shift, DMSO zero; activity (Tm shift, normalised), % at 9.99 µM; actives 1.5% (n = 340,000);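 active = mean Tm shift, scaled 0 neutral to 100 positive control, at about 1.3% or above, every replicate too, limit read from the data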
Target sequence (Q9HCT0 whole entry, looked up): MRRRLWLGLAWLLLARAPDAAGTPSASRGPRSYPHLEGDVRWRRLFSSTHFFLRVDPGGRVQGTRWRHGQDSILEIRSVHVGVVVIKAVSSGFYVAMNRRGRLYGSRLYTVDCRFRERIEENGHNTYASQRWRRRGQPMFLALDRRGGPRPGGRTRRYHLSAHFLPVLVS
CASP6 VEID inh: caspase-6 (human) enzyme inhibition; P55212; purified caspase-6, Z-VEID-R110 cleavage fluorescence; inhibition, % at 12.5 µM; actives 0.53% (n = 350,000); AID 686996;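 active = mean inhibition across replicates at least about 35%, with every replicate also reaching that limit, limit read from the data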;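 also: 0% = median of neutral control wells and 100% = no fluorescence left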
Target sequence (P55212 24-179 limits assumed): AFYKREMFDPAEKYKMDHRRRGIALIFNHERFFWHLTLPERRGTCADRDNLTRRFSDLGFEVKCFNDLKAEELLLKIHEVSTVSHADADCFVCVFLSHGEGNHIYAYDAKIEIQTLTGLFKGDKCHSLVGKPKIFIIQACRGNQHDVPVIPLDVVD
Target sequence (P55212 194-293 limits assumed): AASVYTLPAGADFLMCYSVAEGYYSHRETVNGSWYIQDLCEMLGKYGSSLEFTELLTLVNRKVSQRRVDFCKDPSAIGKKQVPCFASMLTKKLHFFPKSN
Active calls of the source: *. The list is not random: actives were taken first. Their share in the collection is about 3.1%.

Results for O=C(C[C@H]1C[C@H]2c3cc(NC(=O)Nc4ccccc4F)ccc3O[C@H]2[C@@H](CO)O1)NCc1ccc(Oc2ccccc2)cc1 ?
ERAP1 inh: 3; SIRT5 inh: 0; FGF22 binding: 0; CASP6 VEID inh: -4

Results for C/C=C/c1ccc2c(c1)O[C@H](CN(C)S(=O)(=O)c1ccc(C)cc1)[C@H](C)CN([C@H](C)CO)S2(=O)=O ?
ERAP1 inh: 2; SIRT5 inh: 0; FGF22 binding: 0; CASP6 VEID inh: 0

How did Cc1cc(C(=O)N/N=C/c2c(C)nn(-c3ccccc3)c2C)n[nH]1 do in these assays?
ERAP1 inh: 0; SIRT5 inh: 3; FGF22 binding: 0; CASP6 VEID inh: 3

Results for O=C(Nc1ccc(C(F)(F)F)cc1)N[C@@H]1CC[C@H](CCn2cc(C3(O)CCCC3)nn2)O[C@@H]1CO ?
ERAP1 inh: 2; SIRT5 inh: 18*; FGF22 binding: 1; CASP6 VEID inh: -4

What do the screens show for `O=C(N/N=C/c1ccc(OC(F)F)cc1OC(F)F)c1cccc(S(=O)(=O)N2CCOCC2)c1`?
ERAP1 inh: 5; SIRT5 inh: 1; FGF22 binding: 44*; CASP6 VEID inh: 7

Results for Cc1cccc(C)c1NC(=O)N1CCCCCCC1 ?
ERAP1 inh: -4; SIRT5 inh: 28*; FGF22 binding: 0; CASP6 VEID inh: -2

How did CSc1nc2ccccc2n1Cc1cccc([N+](=O)[O-])c1 do in these assays?
ERAP1 inh: 1; SIRT5 inh: 0; FGF22 binding: 44*; CASP6 VEID inh: 0

How did O=C(CCN1C(=O)NC2(CCCC2)C1=O)Nc1cccc(S(=O)(=O)N2CCOCC2)c1 do in these assays?
ERAP1 inh: 0; SIRT5 inh: -2; FGF22 binding: 0; CASP6 VEID inh: 42*

How did CO[C@H]1CN(C)C(=O)c2ccc(NC(=O)Nc3ccccc3F)cc2OC[C@@H](C)NC[C@H]1C do in these assays?
ERAP1 inh: -1; SIRT5 inh: -2; FGF22 binding: 0; CASP6 VEID inh: 5

Results for CO[C@H]1CN(C)C(=O)c2cc(NS(=O)(=O)c3ccc(Oc4ccccc4)cc3)ccc2OC[C@@H](C)NC[C@@H]1C ?
ERAP1 inh: -4; SIRT5 inh: 0; FGF22 binding: 0; CASP6 VEID inh: -1

How did CO[C@H]1CN(C)C(=O)c2cc(NC(=O)c3ccc(-c4ccccc4)cc3)ccc2OC[C@H](C)NC[C@@H]1C do in these assays?
ERAP1 inh: 0; SIRT5 inh: 7; FGF22 binding: 0; CASP6 VEID inh: -2

Results for CCN(CC)CCOc1c(C)cccc1Cl ?
ERAP1 inh: 5; SIRT5 inh: 7; FGF22 binding: 0; CASP6 VEID inh: -4

Results for COc1cccc(NC(=O)COC(=O)c2c(C)noc2C)c1 ?
ERAP1 inh: -2; SIRT5 inh: -1; FGF22 binding: 1; CASP6 VEID inh: 1

How did c1ccc(-c2cc(-c3cc(-c4ccccc4)on3)no2)cc1 do in these assays?
ERAP1 inh: -3; FGF22 binding: 43*; CASP6 VEID inh: -3

How did COc1ccc(NC(=O)N(C)C[C@@H]2OCCCC[C@@H](C)Oc3ccc(NC(=O)Nc4ccc(C(F)(F)F)cc4)cc3C(=O)N([C@@H](C)CO)C[C@@H]2C)cc1 do in these assays?
ERAP1 inh: -1; SIRT5 inh: 16*; CASP6 VEID inh: 0

What do the screens show for `CC(C)NC(=O)N(C)C[C@@H]1Oc2cc(C#Cc3ccc(F)cc3)ccc2S(=O)(=O)N([C@H](C)CO)C[C@@H]1C`?
ERAP1 inh: 1; SIRT5 inh: 8; FGF22 binding: 0; CASP6 VEID inh: 1

How did Cc1cc(C)n(CCNC(=O)CCc2nnc(CCc3ccccc3)o2)n1 do in these assays?
ERAP1 inh: -4; SIRT5 inh: 15*; FGF22 binding: 0; CASP6 VEID inh: 6

What do the screens show for `O=C(Nc1nnc(S(=O)(=O)N2CCCCCC2)s1)c1ccccc1Br`?
ERAP1 inh: 0; SIRT5 inh: -1; FGF22 binding: 0; CASP6 VEID inh: 1

Results for NC(=O)c1ccccc1NC(=O)CSc1nc2ccccc2c(=O)[nH]1 ?
ERAP1 inh: 1; SIRT5 inh: -2; FGF22 binding: 0; CASP6 VEID inh: 1

Results for C[C@@H]1CN([C@H](C)CO)C(=O)c2cc(-c3ccc(F)cc3)cnc2O[C@H]1CN(C)C(=O)Cc1ccccn1 ?
ERAP1 inh: 2; SIRT5 inh: 23*; FGF22 binding: 0; CASP6 VEID inh: -2

Results for C[C@H]1CN([C@@H](C)CO)C(=O)Cc2cc(NS(=O)(=O)c3ccc(Cl)cc3)ccc2O[C@@H]1CN(C)Cc1ccc2c(c1)OCO2 ?
ERAP1 inh: 1; SIRT5 inh: 6; FGF22 binding: 0; CASP6 VEID inh: 2

What do the screens show for `CC1CN(Cc2cc(=O)oc3cc(O)c(Cl)cc23)CC(C)O1` (stereo not given)?
ERAP1 inh: 60*; SIRT5 inh: -37; FGF22 binding: 0; CASP6 VEID inh: 7

How did COc1ccccc1Nc1ccc2c(O)cc(S(=O)(=O)O)cc2c1 do in these assays?
ERAP1 inh: 38*; FGF22 binding: 1; CASP6 VEID inh: 88*

Results for C[C@@H]1CN([C@@H](C)CO)C(=O)Cc2cc(NS(=O)(=O)c3ccc(Cl)cc3)ccc2O[C@H]1CN(C)Cc1ccc(Oc2ccccc2)cc1 ?
ERAP1 inh: -1; SIRT5 inh: 24*; FGF22 binding: 0; CASP6 VEID inh: 1

Results for O=C(NCc1ccco1)c1ccc(S(=O)(=O)N2CCCCC2)cc1 ?
ERAP1 inh: -3; SIRT5 inh: -4; FGF22 binding: 44*; CASP6 VEID inh: -4

Results for COc1ccc2c3c([nH]c2c1)[C@H](CO)N(Cc1cc(F)ccc1F)CC31CN(C)C1 ?
ERAP1 inh: 40*; SIRT5 inh: -3; FGF22 binding: 0; CASP6 VEID inh: 0

Results for COc1ccc(-c2ccc3c(c2)[C@@H]2[C@@H](CCN2S(=O)(=O)c2ccccc2F)[C@H](CO)N3C)cc1 ?
ERAP1 inh: -3; SIRT5 inh: 0; FGF22 binding: 1; CASP6 VEID inh: -1

What do the screens show for `CCOc1ccc(S(=O)(=O)N2CCCCC2)c(C)c1C`?
ERAP1 inh: 1; SIRT5 inh: -5; FGF22 binding: 43*; CASP6 VEID inh: 1

What do the screens show for `COC(=O)[C@@H](Cc1ccccc1)NC(=O)/C=C/[C@H]1O[C@@H](n2cnc3c(NC(=O)c4ccccc4)ncnc32)[C@H](O)[C@@H]1O`?
ERAP1 inh: 1; SIRT5 inh: 31*; FGF22 binding: 0; CASP6 VEID inh: -3

Results for Cc1cc(C)c(C(=O)C(C)OC(=O)C2=COCCO2)cc1C (stereo not given) ?
ERAP1 inh: -1; SIRT5 inh: -1; FGF22 binding: 0; CASP6 VEID inh: 58*

Results for CN1CCN(C(=O)C[C@@H]2CC[C@H]3[C@@H](COC[C@H](O)CN3C(=O)Nc3ccc4c(c3)OCO4)O2)CC1 ?
ERAP1 inh: -1; SIRT5 inh: -1; FGF22 binding: 0; CASP6 VEID inh: 1

How did C=CCN1C(=O)C2C(C(=O)NC3CCCC3)C3(C)C=CC2(O3)C1C(=O)NC1CCCC1 (stereo not given) do in these assays?
ERAP1 inh: 2; SIRT5 inh: 0; FGF22 binding: 0; CASP6 VEID inh: -3

What do the screens show for `O=C(Nc1nnc(-c2ccco2)o1)c1ccc(S(=O)(=O)N2CCCC2)cc1`?
ERAP1 inh: 2; SIRT5 inh: 0; FGF22 binding: 43*; CASP6 VEID inh: 0

How did COCC#Cc1cnc2c(c1)C(=O)N([C@H](C)CO)C[C@H](C)[C@@H](CN(C)C(=O)Cc1cccnc1)O2 do in these assays?
ERAP1 inh: -1; SIRT5 inh: -6; FGF22 binding: 0; CASP6 VEID inh: 2

How did CS(=O)(=O)N1c2ccccc2[C@]2([C@@]34C[C@H]5C(=O)N[C@@H](Cc6ccccc6)C(=O)N5[C@@H]3N(S(C)(=O)=O)c3ccccc34)C[C@H]3C(=O)N[C@@H](Cc4ccccc4)C(=O)N3[C@H]12 do in these assays?
ERAP1 inh: 0; SIRT5 inh: 33*; FGF22 binding: 0; CASP6 VEID inh: -1
